# Experimental data published in PubChem BioAssay (NCATS).
# Inconclusive results are not listed. Where a call stands in place of a potency, no number is given. The source made the active and inactive calls. Calls follow the shape of the dose curve; as a rule, active = well fitted cell-killing curve with a large enough effect; inconclusive = small, poorly fitted or top-dose-only effect; inactive = flat fitted curve, though single readings scatter.
# Test: qHTS of pediatric cancer cell lines to identify multiple opportunities for drug repurposing: Confirmatory screen for A673 cells (AID 1347110);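 also: cells exposed to compound for 48 h before the viability read; nearly all actives have a fitted effect of over 65% in size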
# Conditions: A673 Ewing sarcoma cell viability; series mostly up to 45.9 µM
# How it was run: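 A673 cells at 500-1,000 cells/well were dosed 5 h after plating, in dilution series up to 46 uM final; primary runs used 8 or 11 points and confirmatory runs used 11 points. Viability was read by CellTiter-Glo luminescence after 48 h, against DMSO and 2.3 uM bortezomib controls.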
# Potency is read from the fitted curve at half-maximal effect.
row,Compound,Potency
1,CC(=O)[C@H]1CC[C@H]2[C@@H]3C[C@H](C)C4=CC(=O)CC[C@]4(C)[C@H]3[C@@H](O)C[C@]12C,inactive
2,NC(CO)(CO)CO,inactive
3,C[C@]12CCC(=O)C=C1CC[C@H]1[C@@H]3CC[C@](O)(C(=O)CO)[C@@]3(C)C[C@H](O)[C@@]12F,inactive
4,C[C@H]1C[C@H]2[C@@H]3CCC4=CC(=O)C=C[C@]4(C)[C@@]3(Cl)[C@@H](O)C[C@]2(C)[C@@]1(O)C(=O)CO,18.5 µM (active)
5,CCCC(=O)O[C@]1(C(=O)CO)CC[C@H]2[C@@H]3CCC4=CC(=O)CC[C@]4(C)[C@H]3[C@@H](O)C[C@@]21C,inactive
6,C[C@]12C=CC(=O)C=C1[C@@H](F)C[C@@H]1[C@@H]2[C@@H](O)C[C@@]2(C)[C@H]1CC[C@]2(O)C(=O)CO,inactive
7,CCOc1ccc2nc3cc(N)ccc3c(N)c2c1,18.5 µM (active)
8,CCCCC(=O)O[C@]1(C(=O)CO)CC[C@H]2[C@@H]3CCC4=CC(=O)CC[C@]4(C)[C@H]3[C@@H](O)C[C@@]21C,inactive
9,CC(=O)OCC(=O)[C@@]1(O)[C@H](C)C[C@H]2[C@@H]3CCC4=CC(=O)C=C[C@]4(C)[C@@]3(F)[C@@H](O)C[C@@]21C,9.27 µM (active)
10,COc1cccc2c1C(=O)c1c(O)c3c(c(O)c1C2=O)C[C@@](O)(C(=O)CO)C[C@@H]3O[C@H]1C[C@H](N)[C@H](O)[C@H](C)O1,0.928 µM (active)
11,CC(=O)OCC(=O)[C@@]1(O)CC[C@H]2[C@@H]3CCC4=CC(=O)C=C[C@]4(C)[C@H]3[C@@H](O)C[C@@]21C,inactive
12,OC[C@H]1O[C@@H](n2cnc3c(=S)nc[nH]c32)[C@H](O)[C@@H]1O,2.08 µM (active)
13,COCc1c(C(C)C)nc(C(C)C)c(/C=C/[C@@H](O)C[C@@H](O)CC(=O)O)c1-c1ccc(F)cc1,0.414 µM (active)
14,NC(=O)CC[C@@H]1NC(=O)[C@H](Cc2ccccc2)NC(=O)[C@H](Cc2ccc(O)cc2)NC(=O)CCSSC[C@@H](C(=O)N2CCC[C@H]2C(=O)N[C@@H](CCCN=C(N)N)C(=O)NCC(N)=O)NC(=O)[C@H](CC(N)=O)NC1=O,inactive
15,CC1(C)O[C@@H]2C[C@H]3[C@@H]4C[C@H](F)C5=CC(=O)CC[C@]5(C)[C@H]4[C@@H](O)C[C@]3(C)[C@]2(C(=O)CO)O1,inactive
16,C[C@@H]1C[C@H]2[C@@H]3C[C@H](F)C4=CC(=O)C(Cl)=C[C@]4(C)[C@@]3(F)[C@@H](O)C[C@]2(C)[C@@]1(O)C(=O)CO,inactive
17,C[C@@H]1C[C@H]2[C@@H]3CCC4=CC(=O)C=C[C@]4(C)[C@@]3(F)[C@@H](O)C[C@]2(C)[C@H]1C(=O)CO,inactive
18,CN(C)C(=S)SC(=S)N(C)C,2.61 µM (active)

# Test: qHTS of pediatric cancer cell lines to identify multiple opportunities for drug repurposing: Confirmatory screen for BT-12 cells (AID 1347112); also: nearly all actives have a fitted effect of over 55% in size
# Conditions: BT-12 rhabdoid tumor cells, viability; series mostly up to 45.9 µM
# How it was run: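 Viability after 48 h compound treatment at 37C, 500-1,000 cells/well, read as ATP luminescence with CellTiter-Glo. Primary screens used 11-point (MIPE, 0.78 nM-46 µM) or 8-point (NPC, 0.59 nM-46 µM) final concentrations; follow-up screens used 11-point dilutions.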
row,Compound,Potency
1,CC(=O)[C@H]1CC[C@H]2[C@@H]3C[C@H](C)C4=CC(=O)CC[C@]4(C)[C@H]3[C@@H](O)C[C@]12C,inactive
2,NC(CO)(CO)CO,inactive
3,C[C@H]1C[C@H]2[C@@H]3CCC4=CC(=O)C=C[C@]4(C)[C@@]3(Cl)[C@@H](O)C[C@]2(C)[C@@]1(O)C(=O)CO,inactive
4,CCCC(=O)O[C@]1(C(=O)CO)CC[C@H]2[C@@H]3CCC4=CC(=O)CC[C@]4(C)[C@H]3[C@@H](O)C[C@@]21C,inactive
5,C[C@]12C=CC(=O)C=C1[C@@H](F)C[C@@H]1[C@@H]2[C@@H](O)C[C@@]2(C)[C@H]1CC[C@]2(O)C(=O)CO,inactive
6,O=C(CCCN1CCC(O)(c2ccc(Br)cc2)CC1)c1ccc(F)cc1,inactive
7,CCOc1ccc2nc3cc(N)ccc3c(N)c2c1,16.5 µM (active)
8,CC(=O)OCC(=O)[C@@]12OC(C)(C)O[C@@H]1C[C@H]1[C@@H]3C[C@H](F)C4=CC(=O)C=C[C@]4(C)[C@@]3(F)[C@@H](O)C[C@@]12C,inactive
9,CCC(C(=O)OCCN(CC)CC)c1ccccc1 (configuration not stated),inactive
10,COc1cccc2c1C(=O)c1c(O)c3c(c(O)c1C2=O)C[C@@](O)(C(=O)CO)C[C@@H]3O[C@H]1C[C@H](N)[C@H](O)[C@H](C)O1,4.65 µM (active)
11,C[C@]12C=CC(=O)C=C1CC[C@@H]1[C@@H]2[C@@H](O)C[C@@]2(C)[C@H]1CC[C@]2(O)C(=O)CO,inactive
12,CC(=O)OCC(=O)[C@@]1(O)CC[C@H]2[C@@H]3CCC4=CC(=O)C=C[C@]4(C)[C@H]3[C@@H](O)C[C@@]21C,inactive
13,OC[C@H]1O[C@@H](n2cnc3c(=S)nc[nH]c32)[C@H](O)[C@@H]1O,14.7 µM (active)
14,NC(=O)CC[C@@H]1NC(=O)[C@H](Cc2ccccc2)NC(=O)[C@H](Cc2ccc(O)cc2)NC(=O)CCSSC[C@@H](C(=O)N2CCC[C@H]2C(=O)N[C@@H](CCCN=C(N)N)C(=O)NCC(N)=O)NC(=O)[C@H](CC(N)=O)NC1=O,inactive
15,CC1(C)O[C@@H]2C[C@H]3[C@@H]4C[C@H](F)C5=CC(=O)CC[C@]5(C)[C@H]4[C@@H](O)C[C@]3(C)[C@]2(C(=O)CO)O1,inactive
16,CC(=O)Oc1ccc(C(c2ccc(OC(C)=O)cc2)c2ccccn2)cc1,inactive
17,CC(=O)Oc1ccc2c(c1)CC[C@@H]1[C@@H]2CC[C@]2(C)[C@@H](O)CC[C@@H]12,inactive
18,C[C@@H]1C[C@H]2[C@@H]3CCC4=CC(=O)C=C[C@]4(C)[C@@]3(F)[C@@H](O)C[C@]2(C)[C@H]1C(=O)CO,inactive
19,CN(C)C(=S)SC(=S)N(C)C,4.65 µM (active)
